Test results as given in PubChem BioAssay AID1347426 (Functional Genomics Laboratory (NCATS/FGL), 2020).
Hit rate of the full screen: of about 31,000 sequences, about 1,400 (4.5%) were called active. The entries come from a sample that favours actives as a whole. Unmarked numbers belong to inactive results.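 How the source made its calls: active means median seed-adjusted z-score above 1 or below -1; inactive means the rest.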

Test: Novel Modifiers of Survival Motor Neuron (SMN) Protein: Gene Identification via Genome-wide siRNA Screen;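 further: luminescence tracks full-length SMN protein made from the SMN2 reporter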
Conditions: HEK293T SMN2-luciferase reporter, siRNA knockdown, 72 h; actives lie on both sides
In short: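 Steps: spot 1 pmol siRNA, add Lipofectamine RNAiMax in serum-free DMEM, seed HEK293T SMN2–luciferase reporter cells; incubate 72 h at 37 °C; add ONE-Glo; normalize luminescence to control siRNA, log10, MAD. Candidates: |MAD| > 1.0.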

Going from CAAGAGGGUUUUUACCAUATT against SEC11C to GGUCAUGGAUGUGCACGAUTT against KRT14, the median seed-adjusted z-score falls from 0.508 to -0.127.

Going from CAUCAGGAAUGGAAUUACATT against SKIL to CCUCCCAUCUUAUUAUCCATT against ZNF572, the median seed-adjusted z-score rises from -0.868 to 0.237.

Compared with GGUGGAGACAUUUACAUCUTT against CREB3L1, CAAAGUACCGAGUCGAAUATT against SENP7 is lower in median seed-adjusted z-score: 0.708 for the first, 0.547 for the second.

Going from GCAAGACCGUGAGACAACUTT against SENP7 to GAACCACAAGGAGAAGUUUTT against PSMC3, the median seed-adjusted z-score falls from 0.547 to -0.701.

First: ACAAGGACUAUUACAGAUATT against PLA2G2D
Second: GGAGACAUCUGACCCAGCATT against ARHGAP9
The median seed-adjusted z-score of the first is higher: 0.361 for the first, 0 for the second.

First: CGUCAGAUCUGAACAAGAATT against CHST4
Second: GUAUAUCAGUUCCAGUUUATT against RANBP3
The median seed-adjusted z-score of the first is higher: 0.349 for the first, -0.211 for the second.

Compared with UUAUCACAGAGCAACCUAATT against NUBPL, GGAAUGCACCCAGAUCAAATT against TFAP2D is lower in median seed-adjusted z-score: 0.105 for the first, 0 for the second.

Compared with CCGAAUGAAUGGUGAUAAATT against TUSC3, CAAGGACACUUCAUCGUGATT against AVPR2 is lower in median seed-adjusted z-score: 0.138 for the first, -0.262 for the second.

First: GAACUCAUCAAAAUGCACATT against KLF15
Second: AUACAUCAAAGAUUAGUAATT against NTS
The median seed-adjusted z-score of the first is lower: -0.45 for the first, 0.518 for the second.

Going from GUUAAUCACAUACACCAAATT against GPR22 to CCGCUUGACUAUGAGCUCATT against TTC7A, the median seed-adjusted z-score falls from 0.705 to -0.303.

First: CCAGGAGCGAUAACAGUAATT against DAZAP1
Second: CCUUAUCGAUAUUAUGAGATT against CPEB2
The median seed-adjusted z-score of the first is higher: 0 for the first, -0.00928 for the second.

First: GGAUCGGAUGGAUAAGAAUTT against CTTN
Second: CACUAGGAAUCACACCGUUTT against TINAG
The median seed-adjusted z-score of the first is lower: -0.314 for the first, 0.374 for the second.

Going from GAGACGAGGAGGAAACUUUTT against DDX27 to GCAGUAUGCAGAUUGUUCATT against FGL1, the median seed-adjusted z-score falls from -0.131 to -0.259.

Compared with GAUAAUUCCAUGACAUUAUTT against CYP39A1, GAAGAGAACUCUAAGAUCATT against CAMK1G is lower in median seed-adjusted z-score: 0.196 for the first, -0.358 for the second.

Going from GCAAGUCCCUGUACUAUUATT against ANXA2 to GCAGAACUGCUGCUACAGATT against ANKZF1, the median seed-adjusted z-score falls from 0.499 to 0.176.

Compared with CACCGUUCAUCUGCACAGATT against KATNA1, CGAUAAACUCAGACCAGAATT against IDE is higher in median seed-adjusted z-score: -0.471 for the first, -0.081 for the second.

Compared with GGAAAGUUGAUUUUUAUGATT against MS4A6E, CAAUGUCCCAAGAUAAAGATT against PRPSAP1 is higher in median seed-adjusted z-score: -0.341 for the first, 0.224 for the second.

Going from CUCUUUGACCGGUUGCUCATT against EGLN2 to CCAUUUUAGCUCUAGAAGATT against GSTA4, the median seed-adjusted z-score falls from -0.349 to -0.848.

Going from GAAUUGGCCGUUGGGCUUATT against COX8A to CAAGGUCAUUAAUAAGGAUTT against CST5, the median seed-adjusted z-score rises from -0.0749 to 0.466.

First: CACCCAACACCAAACUGUATT against HSPB6
Second: GAAUUAACUUCAUGGUGAATT against PPM1K
The median seed-adjusted z-score of the first is higher: 0.394 for the first, 0.154 for the second.

Going from GCCGAAUCCUGAAGAGACATT against QTRTD1 to CAACCACUGUGAGACGAAATT against MFGE8, the median seed-adjusted z-score falls from 0.377 to 0.0367.

Compared with CUGAGAUACUGCAAGCUGATT against IL5RA, CCGACUACUCCAACGAGAATT against MASP2 is higher in median seed-adjusted z-score: -0.357 for the first, -0.137 for the second.

Compared with CUCUGAACCAAAUCGUUUATT against DPP8, GAUGACUACUUAGCUCUAATT against FLJ90650 is higher in median seed-adjusted z-score: -0.0209 for the first, 0.427 for the second.

First: GGCCUAGUGUAAUCUCCCATT against ZNF774
Second: CCAUGUUACCAUACAAUAATT against MXD1
The median seed-adjusted z-score of the first is higher: -0.0834 for the first, -0.763 for the second.

First: CCACAGAGGCUAUGCUAAATT against ACE
Second: GUAGCUCCGAGGUCUGAUATT against SMARCA4
The median seed-adjusted z-score of the first is lower: 0.0874 for the first, 0.223 for the second.

Compared with GGAACUACCAGAUCGGGAATT against MYO9B, CAUGCGGUCUUAGAAAUGATT against HNRPUL1 is lower in median seed-adjusted z-score: -0.0287 for the first, -0.047 for the second.

Going from GCAUUUGAGCAUGAAAAUATT against VPS29 to CCACUCCAUUGAAGAUGUATT against SREBF1, the median seed-adjusted z-score rises from -0.408 to -0.0469.

Going from CAACCAGAAUUACUGCUAUTT against PCDH10 to CGACACCAGGAGUACCUCUTT against IKBKE, the median seed-adjusted z-score rises from -0.488 to 0.122.

First: GCAUUUGGAUGGAUCAUGUTT against CD163
Second: GGAAAGACAUGUAAGAGCATT against BMP8B
The median seed-adjusted z-score of the first is higher: 0.021 for the first, 0 for the second.

Going from GAACUAAUCCUGUUCAACATT against ATXN3 to CUGUGAUUGUAGUAGAUCATT against SLC19A3, the median seed-adjusted z-score falls from 0.04 to -0.0232.

Going from GGUGGUCUCUUUAUAAUGATT against PHAX to GCCUUUAUGUCAUCCUCAATT against ZNF626, the median seed-adjusted z-score rises from -0.0716 to 0.185.

Going from GCAGGUCACGGUUGAUGUATT against FANCA to CCAGUGUCAUAAACCUGUATT against NUDT4, the median seed-adjusted z-score falls from 0.418 to -0.0306.

First: GCAUGAGGUUCACCACCAATT against FIBCD1
Second: GCGGUUUACUAUAGACAAATT against IKBKAP
The median seed-adjusted z-score of the first is higher: -0.0249 for the first, -0.0316 for the second.

First: GGUUUUGCACAGCGAGGAATT against B3GALT4
Second: GGGCUAGAUCUGUAUCUUATT against TSC22D3
The median seed-adjusted z-score of the first is higher: 0.233 for the first, 0.0129 for the second.

Compared with GACCUGAUGUGGAAGCAGATT against QDPR, CCCUGACUCUUGGAUAUGATT against MEOX1 is higher in median seed-adjusted z-score: -0.734 for the first, 0.0171 for the second.

Going from GGCGAGAUCUUUAUACGCATT against ZNF224 to AGAACGUGCUCUUCGCUCATT against PRKAR1B, the median seed-adjusted z-score falls from 0.0073 to -0.0406.

First: GGAAAGUUUUUAAGGCGAATT against UHRF2
Second: CAUUGGAAAGUGCGAGUUATT against HUWE1
The median seed-adjusted z-score of the first is lower: -0.0941 for the first, 0.734 for the second.

First: GAGUGAAGUAUAAUCCAUATT against TPH1
Second: CUCUGGUAGAAUCCAAUUATT against GIN1
The median seed-adjusted z-score of the first is higher: -0.055 for the first, -0.0585 for the second.

Going from UCUUCUAAAUACUUCCUAATT against GJC3 to GCAUUUGCCCAGUUCAUGATT against RBM28, the median seed-adjusted z-score rises from -0.137 to 0.649.

First: CACUGUCCUUGGGUGAAUATT against ZDHHC20
Second: CAAGUAUAUUGAACGAGGATT against SLITRK4
The median seed-adjusted z-score of the first is lower: -0.936 for the first, -0.015 for the second.

Going from GCUAAGUACAAAUCAUUCATT against FCN1 to GGAGAGUGGUGAUCGGAUATT against MYOM3, the median seed-adjusted z-score falls from 0.346 to -0.012.

Going from CGAUUCACCAGGAACGACATT against ZBTB7B to CAGAGGUACUCCACGCAGATT against BHLHA15, the median seed-adjusted z-score rises from -0.242 to -0.199.

First: GGCUGGUACCUGGAUGAGATT against FTCD
Second: GUCUAAUGCACUUAGCUAATT against HEL308
The median seed-adjusted z-score of the first is lower: -0.27 for the first, 0.229 for the second.

Compared with GAAUGUGACAAUACAUUUATT against ZNF431, GGAACAAACCCUUAGCUAATT against SLITRK1 is higher in median seed-adjusted z-score: 0.00537 for the first, 0.215 for the second.

In the case of GGUCCAAGCUGAUUACCCUTT against UNC13A, the median seed-adjusted z-score is reported as -2.1 (active).
In the case of GGAAGAAAAUAGUGCUGCATT against BARX1, the median seed-adjusted z-score is reported as 1.63 (active).
For CAUUCGCCGUUACCUGCCATT against POLR2F, the median seed-adjusted z-score was -3.52 (active).
For GGCCUUUCCUUUACUGUCATT against ABCC4, the median seed-adjusted z-score was -1.66 (active).
In the case of GGGAGACGAUUGUUCAUCATT against XPA, the median seed-adjusted z-score is reported as 2.03 (active).
With ACGUGGAGCUCUUAGACAATT against AP1S1 the median seed-adjusted z-score was -1.04 (active).
For CAGUUGUCCUUGUGGAUAATT against TTF1, the median seed-adjusted z-score was 1.76 (active).
In the case of GGCUCUACGGUUUCAAGAUTT against CSNK2B, the median seed-adjusted z-score is reported as -1.62 (active).
For CAUCUCGACUUAUUGGAAATT against WEE1, the median seed-adjusted z-score was -4.05 (active).
With GCUCAAGAGCUUGCACAGATT against SLC25A42 the median seed-adjusted z-score was -1.02 (active).
With GCAGAUCGAUUUCUCAACATT against ABCA1 the median seed-adjusted z-score was -1.27 (active).
With GCAAGACAAGUGAAGUCAATT against CNBP the median seed-adjusted z-score was -1.14 (active).
For AGCUACUAGUGGAGCAGAATT against BAT1, the median seed-adjusted z-score was -1.49 (active).
In the case of GCUGACUACUUGAAGUUCATT against DYRK1A, the median seed-adjusted z-score is reported as -1.3 (active).
In the case of CCUGCCCAGAGAUACGAAATT against SMURF1, the median seed-adjusted z-score is reported as -1.4 (active).
For CGAACGAUUUCCCAAGUUATT against NXF1, the median seed-adjusted z-score was -4.46 (active).
With CCGCUGAGGUGACAACAAATT against XRCC5 the median seed-adjusted z-score was -1.11 (active).
For UGGUCUCAAUGACAGUAGATT against SNRPB, the median seed-adjusted z-score was -3.17 (active).
For GCCUCAUACCAUUCCAUAUTT against MEP1B, the median seed-adjusted z-score was 1.46 (active).
With GCAAAACGGAGGAUUGAGATT against EIF5B the median seed-adjusted z-score was 1.68 (active).
